Measurements from PubChem BioAssay (NCATS).
Records with an inconclusive call do not appear. Values without a mark were called inactive. Calls of active or inactive are those of the source. Calls follow the shape of the dose curve; as a rule, active = well fitted activation curve with a large enough effect in the signal ratio; inconclusive = small, poorly fitted or top-dose-only effect, or effect the other way, or a change in a side signal; inactive = flat fitted curve, though single readings scatter; the % refers to the signal ratio.

Experiment: qHTS assay for small molecule agonists of the antioxidant response element (ARE) signaling pathway (AID 651741); as to activation: % of control where 0% means no effect
Conditions: HepG2 ARE-bla reporter, beta-lactamase FRET ratio, 16 h; series mostly up to 96 µM; activation: at the top concentration
Description: National Center for Advancing Translational Sciences [NCATS]
NIH Chemical Genomics Center [NCGC]
U.S. Environmental Protection Agency [EPA]
National Institutes of Environmental Health Sciences [NIEHS]
National Toxicology Program [NTP]
Oxidative stress has been implicated in the pathogenesis of a variety of diseases ranging from cancer to neurodegeneration. The antioxidant response element (ARE) signaling pathway plays an important role in the amelioration of oxidative stress. The CellSensor ARE-bla HepG2 cell line (Invitrogen) can be used for analyzing the Nrf2/antioxidant response signaling pathway. Nrf2 (NF-E2-related factor 2) and Nrf1 are transcription factors that bind to AREs and activate these genes. The CellSensor ARE-bla Hep G2 cell line contains a beta-lactamase reporter gene under control of the Antioxidant Response Element (ARE) stably integrated into HepG2 cells. The activation of the report gene under culture conditions can be detected by fluorescence intensity. This cell line can be used to screen chemicals in a 1536-well plate format and to identify agonists that induce oxidative stress.
The ARE-bla cells were dispensed at 2,000 cells/5 ul/well in 1536-well black wall/clear bottom plates using a Multidrop dispenser. After the assay plates were incubated at a 37 C/5% CO2 incubator for 5 hours, 23 nL of compounds dissolved in DMSO, positive controls or DMSO only was transferred to the assay plate by a pin tool. The plates were incubated at 37 C for 16 hours. After 1 uL of LiveBLAzer B/G FRET substrate was added using a Flying Reagent Dispenser, the plates were incubated at room temperature for 2 hours, and fluorescence intensity was measured by an Envision plate reader.
Potency is read from the fitted curve at half-maximal effect.

**Q.** For `CN(c1c(Br)cc(Br)cc1Br)c1c([N+](=O)[O-])cc([N+](=O)[O-])cc1C(F)(F)F`, which Potency is on record?
**A.** The Potency was 5.45 µM (active).

**Q.** Which Potency does the source give for `ClC1=C(Cl)C2(Cl)C3C(Cl)C(Cl)CC3C1(Cl)C2(Cl)Cl` (stereo not given) here?
**A.** Its Potency is 66.8 µM (active).

**Q.** For `COc1nc(C)nc(NC(=O)NS(=O)(=O)c2ccccc2CCC(F)(F)F)n1`, which “activation” value is on record?
**A.** The value was 5.28%.

**Q.** With `CN(C)P(=O)(N(C)C)N(C)C` as the molecule, how does the “activation” value read?
**A.** The value was 3.11%.

**Q.** For `CSC1=N[C@@](C)(c2ccccc2)C(=O)N1Nc1ccccc1`, which Potency is on record?
**A.** The Potency was 6.86 µM (active).

**Q.** Which Potency does the source give for `CCOC(=O)Nc1cccc(OC(=O)Nc2ccccc2)c1` here?
**A.** Its Potency is 24.3 µM (active).

**Q.** Which “activation” value does the source give for `Cc1ccn2nc(S(=O)(=O)Nc3c(F)cccc3F)nc2n1` here?
**A.** The value was 7.09%.

**Q.** Which “activation” value does the source give for `Nc1nc(N)nc(N)n1` here?
**A.** The value was 0.446%.

**Q.** Which Potency does the source give for `CCOP(=S)(OCC)SCn1nnc2ccccc2c1=O` here?
**A.** The Potency was 54.5 µM (active).

**Q.** Which Potency does the source give for `COP(=O)(OC)Oc1nc(Cl)c(Cl)cc1Cl` here?
**A.** The Potency was 48.6 µM (active).

**Q.** For `CC1(C(=O)Nc2ccc(O)c(Cl)c2Cl)CCCCC1`, which Potency is on record?
**A.** The Potency was 30.6 µM (active).

**Q.** For `CC(c1ccc(O)cc1)(c1ccc(O)cc1)c1ccc(O)cc1`, which Potency is on record?
**A.** Its Potency is 12.2 µM (active).

**Q.** For `CCC[CH2][Sn]([CH2]CCC)([CH2]CCC)[O][Sn]([CH2]CCC)([CH2]CCC)[CH2]CCC`, which Potency is on record?
**A.** Its Potency is 27.3 µM (active).

**Q.** Which “activation” value does the source give for `COc1nn(C(=O)NS(=O)(=O)c2ccccc2OC(F)(F)F)c(=O)n1C` here?
**A.** The value was -3.6%.

**Q.** For `O=C1C2(Cl)C3(Cl)C4(Cl)C(Cl)(Cl)C5(Cl)C3(Cl)C1(Cl)C5(Cl)C24Cl` (stereo not given), which Potency is on record?
**A.** Its Potency is 66.8 µM (active).

**Q.** With `COc1nc(C)nc(NC(=O)NS(=O)(=O)c2ccccc2Cl)n1` as the molecule, how does the “activation” value read?
**A.** The value was -6.19%.

**Q.** With `O=S(=O)(c1ccc(Cl)cc1)c1cc(Cl)c(Cl)cc1Cl` as the molecule, how does the Potency read?
**A.** The Potency was 27.3 µM (active).

**Q.** With `C=CC(=O)OCCCCCC(C)C` as the molecule, how does the “activation” value read?
**A.** The value was 3.18%.

**Q.** For `CCC[CH2][Sn]([Cl])([CH2]CCC)[CH2]CCC`, which Potency is on record?
**A.** Its Potency is 24.3 µM (active).

**Q.** With `CNC(=O)N(C)c1nc2ccccc2s1` as the molecule, how does the Potency read?
**A.** Its Potency is 27.3 µM (active).

**Q.** For `CC(C)(C)C(O)C(Oc1ccc(-c2ccccc2)cc1)n1cncn1` (stereo not given), which Potency is on record?
**A.** Its Potency is 68.6 µM (active).

**Q.** For `O=[N+]([O-])C(Br)Br`, which Potency is on record?
**A.** Its Potency is 47.3 µM (active).

**Q.** Which Potency does the source give for `CCC(C)c1cc([N+](=O)[O-])cc([N+](=O)[O-])c1O` (stereo not given) here?
**A.** Its Potency is 2.73 µM (active).

**Q.** Which Potency does the source give for `CCOC(=O)C(Cl)Cc1cc(-n2nc(C)n(C(F)F)c2=O)c(F)cc1Cl` (stereo not given) here?
**A.** Its Potency is 54.5 µM (active).

**Q.** For `C=CCCC`, which Potency is on record?
**A.** Its Potency is 66.8 µM (active).

**Q.** Which Potency does the source give for `CCSCCSP(=O)(OC)OC` here?
**A.** Its Potency is 54.5 µM (active).

**Q.** For `CCNC(=O)NC(=O)/C(C#N)=N/OC`, which Potency is on record?
**A.** Its Potency is 61.1 µM (active).

**Q.** With `Cc1cc(C2CC2)nc(Nc2ccccc2)n1` as the molecule, how does the Potency read?
**A.** Its Potency is 54.5 µM (active).

**Q.** For `COc1ccc(-c2ccccc2)cc1NNC(=O)OC(C)C`, which Potency is on record?
**A.** The Potency was 54.5 µM (active).

**Q.** With `O=C1C(Cl)=C(Cl)C(=O)c2ccccc21` as the molecule, how does the Potency read?
**A.** Its Potency is 2.73 µM (active).

**Q.** For `O=C(O)[C@@H]1[C@H](C(=O)O)[C@@]2(Cl)C(Cl)=C(Cl)[C@]1(Cl)C2(Cl)Cl`, which “activation” value is on record?
**A.** Its value is 0.606%.

**Q.** For `CCCOc1nn(C(=O)NS(=O)(=O)c2ccccc2C(=O)OC)c(=O)n1C`, which “activation” value is on record?
**A.** The value was 8.38%.

**Q.** Which “activation” value does the source give for `CC(C)C(=O)OCC(C)(C)C(OC(=O)C(C)C)C(C)C` (stereo not given) here?
**A.** The value was 2.49%.

**Q.** With `COC(=O)c1ccccc1CS(=O)(=O)NC(=O)Nc1nc(OC)cc(OC)n1` as the molecule, how does the “activation” value read?
**A.** The value was -2.97%.

**Q.** With `C(=NC1CCCCC1)=NC1CCCCC1` as the molecule, how does the Potency read?
**A.** The Potency was 24.3 µM (active).

**Q.** For `c1ccc2c(c1)ccc1c3ccccc3ccc21`, which Potency is on record?
**A.** The Potency was 4.33 µM (active).

**Q.** With `O=C(O)C1(O)c2ccccc2-c2ccc(Cl)cc21` (stereo not given) as the molecule, how does the Potency read?
**A.** Its Potency is 48.6 µM (active).

**Q.** With `O=C/C(Cl)=C(/Cl)C(=O)O` as the molecule, how does the Potency read?
**A.** Its Potency is 30.6 µM (active).

**Q.** With `ClC1=C(Cl)[C@@]2(Cl)[C@H]3C[C@@H](Cl)[C@H](Cl)[C@H]3[C@@]1(Cl)C2(Cl)Cl` as the molecule, how does the Potency read?
**A.** The Potency was 24.3 µM (active).

**Q.** Which Potency does the source give for `O=C(CCl)c1ccccc1` here?
**A.** Its Potency is 61.1 µM (active).
